PubChem BioAssay AID463173 (ICCB-Longwood Screening Facility, Harvard Medical School, 2010)
Hit rate of the full screen: of about 52,000 compounds, about 4,300 (8.3%) were called active. Rule as the data show it: active = survival mostly below about 52% (no sharp cut-off); inactive = mostly above about 56%. Only a selection was taken, and actives are over-represented in it overall.

System: DeltatarO mutant
Assay: growth inhibition of S. aureus wild type versus tarO mutant, primary screen, teichoic acid synthesis inhibitors, RN4220, OD600 (AID 463173)
Conditions: OD600, 18 h, active compounds read low, screened at 18.75 µg/mL (by protocol)

Row | Structure (SMILES) | survival
1 | Cc1ccc(NC(=O)CC2Nc3ccccc3NC2=O)cc1C (stereo not given) | 58% (inactive)
2 | CCOC(=O)c1cccc(NC(=O)COc2ccc3c(C)cc(=O)oc3c2)c1 | 70% (inactive)
3 | Cc1cc2ncn(CCCCOc3ccccc3)c2cc1C | -4% (active)
4 | COc1cccc(CN2CCc3nc(N4CCN(C)CC4)ncc3C2)c1 | 84% (inactive)
5 | Cc1ccccc1-c1nc(CS(=O)(=O)CC(=O)N2CCN(c3ccccc3)CC2)c(C)o1 | 65% (inactive)
6 | CSc1ccc(CCNC(=O)CCn2c(=O)c3cccn3c3cccnc32)cc1 | 90% (inactive)
7 | O=C(NCc1ccc(Cl)cc1)C(=O)NCC(c1cccnc1)N1CCN(c2ccccc2)CC1 (stereo not given) | 47% (inactive)
8 | Cc1ccc(OCCn2c(-c3ccc(Cl)cc3)nc3ccccc3c2=O)c(C)c1 | 63% (inactive)
9 | CC(C)(C)C1CCc2c(sc(NC(=O)c3cc4ccccc4c(=O)o3)c2C(N)=O)C1 (stereo not given) | 44% (active)
10 | Cc1ccccc1C(=O)Nc1ccc(S(=O)(=O)N2CCC(c3nc4ccccc4s3)CC2)cc1 | 40% (active)
11 | COc1ccc(CNC(=O)CCCN2C(=O)CCn3nc(-c4cn(C)c5ccccc45)cc32)cc1 | 88% (inactive)
12 | CCN1C(=O)/C(=C\C=C2/N(CC)c3ccc(C(=O)OC)cc3N2CC)SC1=S | 78% (inactive)
13 | CCC(C)(C)N1CC(=O)N(Cc2ccccc2)C(c2ccc(OC)cc2)C1=O (stereo not given) | 78% (inactive)
14 | CCOc1ccc(C(=O)Nc2c(C(=O)c3ccccc3)oc3ccccc23)cc1 | 72% (inactive)
15 | CCOc1ccc(S(=O)(=O)Nc2ccc3c(c2)CCCN3S(=O)(=O)c2ccc(C)cc2)cc1 | 88% (inactive)
16 | CNC(=O)CN(C#N)c1nc(N(C)C)nc(N(C)C)n1 | 87% (inactive)
17 | COc1cccc(N2CCN(c3ncc4c(n3)CCN(Cc3ccc(Br)cc3)C4)CC2)c1 | 79% (inactive)
18 | COC(=O)c1ccc(CSc2nc3c([nH]c4ccccc43)c(=O)n2-c2cccc(Cl)c2)o1 | 79% (inactive)
19 | COc1ccc(Cn2c(SCc3ccc(C(=O)NC4CCCC4)cc3)nc3cccnc32)cc1 | 69% (inactive)
20 | O=C(Nc1ccccn1)c1cccs1 | 109% (inactive)
21 | CCN(c1ccccc1)S(=O)(=O)c1nnc(NC(=O)COc2ccc(OC)cc2)s1 | 55% (inactive)
22 | Cc1cn(S(=O)(=O)c2ccc(F)c(Cl)c2)cn1 | 91% (inactive)
23 | COc1ccc(-c2cc3nc(-c4ccc(C)cc4)cc(C(F)(F)F)n3n2)cc1 | 135% (inactive)
24 | Cc1ccc(C)c(Cn2nnc(C(=O)NCc3ccc(Cl)cc3Cl)c2N)c1 | 62% (inactive)
25 | CCCNc1nc(Cl)nc(Cl)n1 | 62% (active)
